Compounds without any hit were thinned out: in the full panel of roughly 83,000, 20% have a hit.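 In brief: 96-well plates, 48 h treatment, single concentration, percent growth endpoint.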 Active and inactive are the calls of the source. How the source made its calls: active means growth percent below 10; inactive means the rest.

In this experiment the test system is KM12 colon. The experiment can be described thus: NCI-60 one-dose screen, 48 h (100 = growth as untreated, 0 = no growth, -100 = all killed). The conditions noted are these: 10 µM unless noted.
Take `N#C/C(=C\c1ccc(-c2ccc(Cl)cc2)o1)C(=O)Nc1ncc(Cc2ccc(Br)cc2)s1`: the growth is 9.51% (active).
As to `O=C(COc1ccc(/C=C2\C(=O)Nc3ccc(Cl)cc32)cc1)Nc1ccc(Cl)cc1`, the growth was 43.2% (inactive).
The figure for `CC(O)c1cccc(/C(N)=N/C(N)=N/c2nc3ccccc3s2)c1` (stereo not given) is 83.2% (inactive).
For `O=C(CN1CCN(c2cc(=O)[nH]c3ccc(F)cc23)CC1)N(c1ccccc1)c1ccccc1`, the growth was 107% (inactive).
The same measure for `Cn1c(SCC(=O)c2ccc(Br)cc2)nc2ccccc2c1=O`: 98.7% (inactive).
Regarding `NC(N)=NS(=O)(=O)c1ccc(N=Nc2c(N)nn(-c3ccc([N+](=O)[O-])cc3[N+](=O)[O-])c2N)cc1`, the growth is 101% (inactive).
The same measure for `Cc1cc2nc3c4cc(C#N)ccc4n(CCN(C)C)c3nc2cc1C`: -3.36% (active); for `O=C(CCCCCCN1CC(=O)N2[C@@H](c3cccs3)c3[nH]c4ccccc4c3C[C@H]2C1=O)NO`: 81.8% (inactive); for `O=C(CSc1nc2ccccc2c(=O)n1CCc1ccccc1)Nc1ccc(S(=O)(=O)Nc2ccc(Cl)nn2)cc1`: 98.8% (inactive).
`CC1=C(C)C(=O)C(Nc2ccc(C)c(C)c2)=C(Br)C1=O`: the growth is 99.8% (inactive).
`COc1cc(/C=C2/C(=O)Nc3ccc(Cl)cc32)ccc1OCc1ccc(Cl)cc1`: the growth was 100% (inactive).
The figure for `Cc1ccc2c(n1)C(=O)C(Cl)=C(Nc1ccc(C(C)C)cc1)C2=O` is 57.8% (inactive); for `CN1CCN(c2ccc(Nc3nc(NCCNS(=O)(=O)c4ccccc4)c4sccc4n3)cc2)CC1` it is 103% (inactive).
In the case of `CNC(=O)c1cc(N2CCc3cc(NC(=O)Nc4ccc(N5CCN(C)CC5)c(C(F)(F)F)c4)ccc32)ccn1`, the growth was 29.5% (inactive).
Consider `C=C(C)[C@@H]1CC[C@]2(COCCCNCCCN)CC[C@]3(C)[C@H](CC[C@@H]4[C@@]5(C)CC[C@H](O)C(C)(C)[C@@H]5CC[C@]43C)[C@@H]12`, for which the growth was -65.4% (active).
The figure for `CN1CCN(Cc2ccc(NC(=O)c3cncc(C#Cc4cnc5ccc(OCC6COC6)nn45)c3)cc2C(F)(F)F)CC1` is -73.6% (active).
The figure for `CCN(CC)S(=O)(=O)c1ccc(-c2nc(C(Cl)Cl)nc3cc(-c4ccc(F)cc4)nn23)cc1` is 9.84% (active); for `O=C(COc1ccc(/C=C2\C(=O)Nc3ccc(F)cc32)cc1)Nc1ccccc1` it is 97.8% (inactive).
The same measure for `CN1CCN(c2ccc(Nc3nc(NCCCNS(=O)(=O)c4ccc(F)cc4)c4sccc4n3)cc2)CC1`: 65.3% (inactive); for `COc1cccc(N2CCN(C3=C(Cl)C(=O)c4ncccc4C3=O)CC2)c1`: 94.5% (inactive); for `C#CCOc1cccc(-c2nc(N)nc(Nc3ccccc3SSc3ccccc3Nc3nc(N)nc(-c4cccc(OCC#C)c4)n3)n2)c1`: 3.92% (active).
`O=C(CSc1nnc(-c2ccc(Cl)cc2)n1-c1ccccc1)Nc1ccc(Cl)cc1`: the growth is 57.6% (inactive).
With `NC(=O)n1c(=O)n(-c2cccc(C(F)(F)F)c2)c(=O)c2cc(-c3ccc(F)cc3F)ccc21`, the growth is 5.24% (active).
For the compound `C#CCOc1ccc(/C=N/Nc2nc(-c3ccc(OC)cc3)cs2)cc1`, the growth was 78.8% (inactive).
The figure for `O=C(CSc1nnc(-c2ccc(Cl)cc2)n1-c1ccccc1)Nc1ccccc1Cl` is 80% (inactive).
The same measure for `CCOC(=O)c1c(NC(=O)c2cccc(C(F)(F)F)c2)sc2c3c(ccc12)OCN(C)C3`: -11.3% (active).
The same measure for `CN1CCN(Cc2ccc(NC(=O)c3cncc(C#Cc4cnc5ccc(OCCCS(C)(=O)=O)nn45)c3)cc2C(F)(F)F)CC1`: -3.51% (active).
Turning to `CCOC(=O)c1c(NCC(=O)Nc2cccc([N+](=O)[O-])c2)sc(C(C)=O)c1C`, the growth is -7.12% (active).
Regarding `N#Cc1c(-c2cccs2)cc(-c2cnccn2)nc1SCC(=O)N/N=C/c1ccccc1`, the growth is 33.2% (inactive).
With `CN1CCN(Cc2ccc(NC(=O)c3cncc(C#Cc4cnc5ccc(O[C@@H]6CCOC6)nn45)c3)cc2C(F)(F)F)CC1`, the growth is -82.4% (active).
For `O=C(CCCCCCNC(=O)c1csc(Br)n1)NO`, the growth is 56.8% (inactive).
The same measure for `O=C(NCCNc1cc(-c2cn(-c3ccccc3)nc2-c2cccc(O)c2)ccn1)Nc1cc(C(F)(F)F)cc(C(F)(F)F)c1`: 1.09% (active); for `COC(=O)c1ccc(NC2=C(Cl)C(=O)c3nc(C)ccc3C2=O)cc1`: 50.3% (inactive); for `CCOP(=O)(OCC)OC[C@]12CCC(C)(C)C[C@H]1C1=CC[C@@H]3[C@@]4(C)CC[C@H](OP(=O)(OCC)OCC)C(C)(C)[C@@H]4CC[C@@]3(C)[C@]1(C)CC2`: 63.9% (inactive).
The same measure for `C/C(=N/N)c1nnn(-c2ccc(Br)cc2)c1C`: 99.4% (inactive).
In the case of `O=C(N/N=C\c1ccc(F)cc1)c1ccc2nc(-c3ccc(Br)cc3)[nH]c2c1`, the growth is 16% (inactive).
With `O=C1Nc2ccc(F)cc2/C1=C\C(=O)c1ccc(NS(=O)(=O)c2ccccc2)cc1`, the growth is 102% (inactive).
Consider `CCCCCc1ccc(S(=O)(=O)Nc2cc(-c3csc(N)n3)ccc2OC)cc1`, for which the growth was 99.6% (inactive).
As to `CN1CCN(c2ccc(Nc3nc(NCCNS(=O)(=O)c4ccc5ccccc5c4)c4sccc4n3)cc2)CC1`, the growth is 86.7% (inactive).
The figure for `CCn1c2ccc(/C=N/N(C)S(=O)(=O)CCN(C)C)cc2c2cc(/C=N/N(C)S(=O)(=O)CCN(C)C)ccc21` is 81.4% (inactive).

For the origin of these results see PubChem BioAssay (NCI).
